# Laboratory results from PubChem BioAssay AID1508601 (ICCB-Longwood Screening Facility, Harvard Medical School, 2020).
# The campaign covered roughly 5,700 compounds. About 85 (1%) were called active. This is one part of a sample in which actives are shown more often than they occur. Rule as the data show it: active = p53-positive nuclei above about 36% (passing the limit was not always enough); inactive = the rest.
# Assays:
# [1] = nuclear p53 accumulation, HPV+ cells – imaging, p53-positive nuclei imaging, 24 h, 48 h (AID 1508601); conditions: 24/48 h
# [2] = molecular target: Cellular tumor antigen p53 (Homo sapiens) (UniProt P04637); assay: as above; conditions: 24/48 h, stronger effect = higher value
# Cellular tumor antigen p53 (Homo sapiens), sequence (P04637 whole entry, looked up): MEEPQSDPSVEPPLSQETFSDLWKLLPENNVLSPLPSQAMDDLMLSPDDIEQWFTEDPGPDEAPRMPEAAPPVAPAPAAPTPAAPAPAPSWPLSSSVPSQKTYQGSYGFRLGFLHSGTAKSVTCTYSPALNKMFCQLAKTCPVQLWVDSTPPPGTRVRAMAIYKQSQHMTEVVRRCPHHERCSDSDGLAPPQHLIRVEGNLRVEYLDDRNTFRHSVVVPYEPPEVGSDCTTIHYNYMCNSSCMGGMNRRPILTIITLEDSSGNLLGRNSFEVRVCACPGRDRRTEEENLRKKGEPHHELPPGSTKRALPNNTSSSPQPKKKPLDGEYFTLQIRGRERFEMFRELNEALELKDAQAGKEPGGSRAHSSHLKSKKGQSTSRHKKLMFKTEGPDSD
# [3] = measured here: cell number at 24 h, concentration not given here
# [4] = measured here: cell number at 48 h, concentration not given here
# [5] = measured here: p53 positive nuclei at 24 h, concentration not given here
# [6] = measured here: cell number at 24 h, Library stock concentration: 10 mM
# [7] = measured here: cell number at 48 h, Library stock concentration: 10 mM
# [8] = Library stock concentration: 10 mM
# [9] = measured here: p53 positive nuclei at 24 h, Library stock concentration: 10 mM
# [10] = measured here: cell number at 24 h, Library stock concentration: 3.33 mM
# [11] = measured here: cell number at 48 h, Library stock concentration: 3.33 mM
# [12] = Library stock concentration: 3.33 mM
# [13] = measured here: p53 positive nuclei at 24 h, Library stock concentration: 3.33 mM
structure (smiles),measurement,setting,value
O=C(Nc1ccc2nccnc2c1)c1csc(Cc2ccccc2)n1,"nuclei count, normalised",[1]; [3],101%
same,"nuclei count, normalised",[1]; [4],102%
same,"p53-positive nuclei, normalised",[2]; concentration not given here,0.478% (inactive)
same,"p53-positive nuclei, normalised",[2]; [5],0.426%
O=C(O)CCCCCCCCCCCNC(=O)NC12CC3CC(CC(C3)C1)C2,"nuclei count, normalised","[1]; measured here: cell number at 24 h, Library stock concentration: 46 uM",111%
same,"nuclei count, normalised","[1]; measured here: cell number at 24 h, Library stock concentration: 278 uM",105%
same,"nuclei count, normalised","[1]; measured here: cell number at 24 h, Library stock concentration: 1.67 mM",106%
same,"nuclei count, normalised",[1]; [6],101%
same,"nuclei count, normalised",[1]; [3],106%
same,"nuclei count, normalised","[1]; measured here: cell number at 48 h, Library stock concentration: 46 uM",111%
same,"nuclei count, normalised","[1]; measured here: cell number at 48 h, Library stock concentration: 278 uM",105%
same,"nuclei count, normalised","[1]; measured here: cell number at 48 h, Library stock concentration: 1.67 mM",103%
same,"nuclei count, normalised",[1]; [7],101%
same,"nuclei count, normalised",[1]; [4],113%
same,"p53-positive nuclei, normalised",[2]; Library stock concentration: 46 uM,-0.188% (inactive)
same,"p53-positive nuclei, normalised",[2]; Library stock concentration: 278 uM,0.036% (inactive)
same,"p53-positive nuclei, normalised",[2]; Library stock concentration: 1.67 mM,0.0433% (inactive)
same,"p53-positive nuclei, normalised",[2]; [8],0.0468% (inactive)
same,"p53-positive nuclei, normalised",[2]; concentration not given here,-0.166% (inactive)
same,"p53-positive nuclei, normalised","[2]; measured here: p53 positive nuclei at 24 h, Library stock concentration: 46 uM",-0.135%
same,"p53-positive nuclei, normalised","[2]; measured here: p53 positive nuclei at 24 h, Library stock concentration: 278 uM",-0.135%
same,"p53-positive nuclei, normalised","[2]; measured here: p53 positive nuclei at 24 h, Library stock concentration: 1.67 mM",0.0415%
same,"p53-positive nuclei, normalised",[2]; [9],-0.0737%
same,"p53-positive nuclei, normalised",[2]; [5],-0.144%
COC(=O)C=CC(=O)N(O)CCCCNCc1ccc(COC(=O)Nc2cccc3ccccc23)cc1,"nuclei count, normalised","[1]; measured here: cell number at 24 h, Library stock concentration: 80 uM",119%
same,"nuclei count, normalised","[1]; measured here: cell number at 24 h, Library stock concentration: 400 uM",118%
same,"nuclei count, normalised","[1]; measured here: cell number at 24 h, Library stock concentration: 2 mM",116%
same,"nuclei count, normalised",[1]; [6],97.3%
same,"nuclei count, normalised","[1]; measured here: cell number at 48 h, Library stock concentration: 80 uM",112%
same,"nuclei count, normalised","[1]; measured here: cell number at 48 h, Library stock concentration: 400 uM",113%
same,"nuclei count, normalised","[1]; measured here: cell number at 48 h, Library stock concentration: 2 mM",110%
same,"nuclei count, normalised",[1]; [7],92.8%
same,"p53-positive nuclei, normalised",[2]; Library stock concentration: 80 uM,-0.786% (inactive)
same,"p53-positive nuclei, normalised",[2]; Library stock concentration: 400 uM,-0.552% (inactive)
same,"p53-positive nuclei, normalised",[2]; Library stock concentration: 2 mM,-0.616% (inactive)
same,"p53-positive nuclei, normalised",[2]; [8],-0.57% (inactive)
same,"p53-positive nuclei, normalised","[2]; measured here: p53 positive nuclei at 24 h, Library stock concentration: 80 uM",-0.122%
same,"p53-positive nuclei, normalised","[2]; measured here: p53 positive nuclei at 24 h, Library stock concentration: 400 uM",-0.0743%
same,"p53-positive nuclei, normalised","[2]; measured here: p53 positive nuclei at 24 h, Library stock concentration: 2 mM",-0.0278%
same,"p53-positive nuclei, normalised",[2]; [9],-0.0473%
CC(=O)OC1C(=O)[C@]2(C)C(O)CC3OC[C@@]3(OC(C)=O)C2C(OC(=O)c2ccccc2)[C@]2(O)CC(OC(=O)C(O)C(NC(=O)c3ccccc3)c3ccccc3)C(C)=C1C2(C)C (stereo partly specified),"nuclei count, normalised","[1]; measured here: cell number at 24 h, Library stock concentration: 500 nM",124%
same,"nuclei count, normalised","[1]; measured here: cell number at 24 h, Library stock concentration: 1.5 uM",89.9%
same,"nuclei count, normalised","[1]; measured here: cell number at 24 h, Library stock concentration: 4.6 uM",58.2%
same,"nuclei count, normalised","[1]; measured here: cell number at 24 h, Library stock concentration: 13.7 uM",49%
same,"nuclei count, normalised","[1]; measured here: cell number at 24 h, Library stock concentration: 41 uM",47.4%
same,"nuclei count, normalised","[1]; measured here: cell number at 24 h, Library stock concentration: 123 uM",43.5%
same,"nuclei count, normalised","[1]; measured here: cell number at 24 h, Library stock concentration: 370 uM",42%
same,"nuclei count, normalised","[1]; measured here: cell number at 24 h, Library stock concentration: 1.111 mM",43.9%
same,"nuclei count, normalised",[1]; [10],33.4%
same,"nuclei count, normalised","[1]; measured here: cell number at 24 h, Library stock concentration: 3.333 mM",39.5%
same,"nuclei count, normalised",[1]; [6],44%
same,"nuclei count, normalised","[1]; measured here: cell number at 48 h, Library stock concentration: 500 nM",119%
same,"nuclei count, normalised","[1]; measured here: cell number at 48 h, Library stock concentration: 1.5 uM",71.2%
same,"nuclei count, normalised","[1]; measured here: cell number at 48 h, Library stock concentration: 4.6 uM",36.2%
same,"nuclei count, normalised","[1]; measured here: cell number at 48 h, Library stock concentration: 13.7 uM",29.7%
same,"nuclei count, normalised","[1]; measured here: cell number at 48 h, Library stock concentration: 41 uM",28.6%
same,"nuclei count, normalised","[1]; measured here: cell number at 48 h, Library stock concentration: 123 uM",29.2%
same,"nuclei count, normalised","[1]; measured here: cell number at 48 h, Library stock concentration: 370 uM",26.7%
same,"nuclei count, normalised","[1]; measured here: cell number at 48 h, Library stock concentration: 1.111 mM",28.6%
same,"nuclei count, normalised",[1]; [11],27.2%
same,"nuclei count, normalised","[1]; measured here: cell number at 48 h, Library stock concentration: 3.333 mM",26.4%
same,"nuclei count, normalised",[1]; [7],28.4%
same,"p53-positive nuclei, normalised",[2]; Library stock concentration: 500 nM,0.615% (inactive)
same,"p53-positive nuclei, normalised",[2]; Library stock concentration: 1.5 uM,7.83% (inactive)
same,"p53-positive nuclei, normalised",[2]; Library stock concentration: 4.6 uM,11.3% (inactive)
same,"p53-positive nuclei, normalised",[2]; Library stock concentration: 13.7 uM,5.37% (inactive)
same,"p53-positive nuclei, normalised",[2]; Library stock concentration: 41 uM,2.36% (inactive)
same,"p53-positive nuclei, normalised",[2]; Library stock concentration: 123 uM,1.56% (inactive)
same,"p53-positive nuclei, normalised",[2]; Library stock concentration: 370 uM,0.755% (inactive)
same,"p53-positive nuclei, normalised",[2]; Library stock concentration: 1.111 mM,1.14% (inactive)
same,"p53-positive nuclei, normalised",[2]; [12],-0.197% (inactive)
same,"p53-positive nuclei, normalised",[2]; Library stock concentration: 3.333 mM,0.0812% (inactive)
same,"p53-positive nuclei, normalised",[2]; [8],0.227% (inactive)
same,"p53-positive nuclei, normalised","[2]; measured here: p53 positive nuclei at 24 h, Library stock concentration: 500 nM",-0.0449%
same,"p53-positive nuclei, normalised","[2]; measured here: p53 positive nuclei at 24 h, Library stock concentration: 1.5 uM",0.807%
same,"p53-positive nuclei, normalised","[2]; measured here: p53 positive nuclei at 24 h, Library stock concentration: 4.6 uM",1.13%
same,"p53-positive nuclei, normalised","[2]; measured here: p53 positive nuclei at 24 h, Library stock concentration: 13.7 uM",-0.0184%
same,"p53-positive nuclei, normalised","[2]; measured here: p53 positive nuclei at 24 h, Library stock concentration: 41 uM",0.131%
same,"p53-positive nuclei, normalised","[2]; measured here: p53 positive nuclei at 24 h, Library stock concentration: 123 uM",0.31%
same,"p53-positive nuclei, normalised","[2]; measured here: p53 positive nuclei at 24 h, Library stock concentration: 370 uM",0.493%
same,"p53-positive nuclei, normalised","[2]; measured here: p53 positive nuclei at 24 h, Library stock concentration: 1.111 mM",0.16%
same,"p53-positive nuclei, normalised",[2]; [13],-0.232%
same,"p53-positive nuclei, normalised","[2]; measured here: p53 positive nuclei at 24 h, Library stock concentration: 3.333 mM",0.515%
same,"p53-positive nuclei, normalised",[2]; [9],0.00376%
CN(C)Cc1ccc(S(=O)(=O)n2ccc(C=CC(=O)NO)c2)cc1,"nuclei count, normalised",[1]; [10],86.4%
same,"nuclei count, normalised",[1]; [11],84%
same,"p53-positive nuclei, normalised",[2]; [12],2.58% (inactive)
same,"p53-positive nuclei, normalised",[2]; [13],5%
Cc1[nH]c2ccccc2c1CCNCc1ccc(C=CC(=O)NO)cc1,"nuclei count, normalised",[1]; [10],37%
same,"nuclei count, normalised",[1]; [11],20.2%
same,"p53-positive nuclei, normalised",[2]; [12],107% (active)
same,"p53-positive nuclei, normalised",[2]; [13],92.9%
Cc1[nH]c2ccccc2c1CCNC(=O)c1cccs1,"nuclei count, normalised",[1]; [10],115%
same,"nuclei count, normalised",[1]; [11],109%
same,"p53-positive nuclei, normalised",[2]; [12],-0.163% (inactive)
same,"p53-positive nuclei, normalised",[2]; [13],-0.341%
